In the library only some 4.1% were active in any assay of this set; here they are far more common.
AmpC inh no detg = AmpC beta-lactamase inhibition without detergent; AmpC nitrocefin hydrolysis, absorbance 480 nm, 0.0001% Triton; 0.52% of 330,000 active; Potency, µM (highest dose often 57.1 µM), for the others: at the top dose activity change, negative = inhibition, usual class: inhibitors; P00811;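 note: plate controls were no compound for no effect and no enzyme for full effect; nearly all actives have a fitted effect of over 20% in size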
Target sequence (P00811 whole entry, looked up): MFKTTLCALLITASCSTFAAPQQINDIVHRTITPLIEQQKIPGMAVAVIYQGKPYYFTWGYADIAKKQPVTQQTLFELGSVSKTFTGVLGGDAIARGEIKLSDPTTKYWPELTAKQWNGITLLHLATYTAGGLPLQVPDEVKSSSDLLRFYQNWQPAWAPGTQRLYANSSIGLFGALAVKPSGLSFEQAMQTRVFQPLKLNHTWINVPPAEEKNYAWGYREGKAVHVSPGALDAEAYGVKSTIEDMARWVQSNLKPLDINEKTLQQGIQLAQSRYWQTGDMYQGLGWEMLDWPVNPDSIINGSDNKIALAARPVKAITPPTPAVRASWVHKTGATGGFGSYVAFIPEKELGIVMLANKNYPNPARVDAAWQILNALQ
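AmpC (5.3 nM in the dispensed reagent) in 20 mM phosphate pH 7.0 with 0.01% (detergent screen) or 0.0001% Triton X-100 was preincubated with compounds for 15 min at room temperature. Nitrocefin was then added from an 800 uM solution, and hydrolysis was followed at 480 nm.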
Sm TGR inh = blocks Schistosoma mansoni thioredoxin glutathione reductase; Potency, µM (highest dose often 114 µM), for the others: at the top dose activity change, negative = inhibition, most hits filed as inhibitors; AID 485364; 3% of 360,000 active; purified TGR, DTNB reduction, TNB absorbance 405 nm; Q962Y6; note: nearly all actives have a fitted effect of over 60% in size
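First, TGR (20 nM dispensed) and NADPH were mixed with compound. Second, a 15 min room-temperature incubation followed. Third, further NADPH and then DTNB were added to start the reaction. Finally, TNB absorbance was monitored kinetically.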
AMA1 RON2 block = AMA1-RON2 (P. falciparum) interaction inhibition; AlphaScreen AMA1-biotinylated RON2 peptide binding; Potency, µM (highest dose often 58.2 µM), for the others: top-dose activity change, negative = inhibition, usual class: inhibitors; 0.2% of 360,000 active; AID 720542;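 note: 0% = vehicle wells and -100% = peptide control; nearly all actives have a fitted effect of over 45% in size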
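AMA1 (3D7) with his tag at 25 nM final met compounds first, then biotinylated RON2 peptide at 25 nM; detection used donor plus acceptor beads, 10 µg/mL apiece, read by AlphaScreen after 30 min at room temperature.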
FMDV antiviral = blocks foot and mouth disease virus | 1.2% of 410,000 active | Potency, µM (doses to about 57.9 µM), for inactives: at the highest dose activity change, negative = inhibition, hits mostly inhibitors | FMDV antiviral cell-based qHTS; calls by dose curve; tested in HEK293T cells; note: read-out not given here; nearly all actives have a fitted effect of over 45% in size
AmpC detergent = inhibitors of E. coli AmpC beta-lactamase with detergent. P00811. AmpC hydrolysis of nitrocefin, absorbance 480 nm, 0.01% Triton. Potency, µM (top dose mostly 114 µM), inactives show top-dose activity change, negative = inhibition, actives largely listed as inhibitors. 0.041% of 370,000 active. AID 485294;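 note: 0% = no-compound wells and -100% = no-enzyme wells; nearly all actives have a fitted effect of over 25% in size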
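AmpC (5.3 nM in the dispensed reagent) in 20 mM phosphate pH 7.0 with 0.01% (detergent screen) or 0.0001% Triton X-100 was preincubated with compounds for 15 min at room temperature. Nitrocefin was then added from an 800 uM solution, and hydrolysis was followed at 480 nm.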
The depositor's hits bear a star; ? = inconclusive; . = not tested or not shown; [ ] = another dose, or the depositor's remark. Unless noted, calls come from the whole dose curve; as a rule, active = well fitted curve in the direction sought with a large enough effect; inconclusive = small, poorly fitted or top-dose-only effect, or another doubt; inactive = no such curve, though single readings can be large; an effect the other way counts as inactive or inconclusive. Unless noted, % is set by controls: 0 for no effect and ±100 for the full control effect; potency is the fitted concentration of half-maximal effect.

SMILES | AmpC inh no detg | Sm TGR inh | AMA1 RON2 block | FMDV antiviral | AmpC detergent
CN(C)c1ccc(NC2=C(Cl)C(=O)c3ccccc3C2=O)cc1 | -14% | 8.9µM* | 7.9µM* | ? | ?
Cc1ccc(N=Cc2cc(Cc3ccccc3Cl)cc([N+](=O)[O-])c2O)c(O)c1 | -45% | 11µM* | 10µM* | 3% | 4%
CN1CCN/C1=C(/C(Cl)=C(Cl)Cl)[N+](=O)[O-] | 2% | 1.1µM* | 0% | -6% | 2%
CC(C)(C)OC(=O)NCc1ccc(CNC(=O)c2nc[nH]c2C(=O)NCc2ccccc2)cc1 | 26% | 1% | 172% | ? | 5%
Cn1nc(C(C)(C)C)cc1C(=O)N1CCCCC1c1cc(C(=O)Nc2ccc(F)c(Cl)c2)no1 (centres undefined) | . | . | 0% | 25µM* | .
O=C(Nc1ccc2cn[nH]c2c1)c1c(Cl)cccc1Cl | -22% | 1% | 5%[11.6 µM] | -9% | 2%
Fc1ccc(C2Nc3cccc4cccc(c34)N2)cc1 | -24% | 18µM* | -12% | 44% | -2%
Cc1cc(C)c2c(N)c(C(=O)Nc3ncc(C)s3)sc2n1 | 9% | -3% | 85% | 5µM* | -2%
CCc1cc(C(=O)c2ccc(OC)cc2)c(N)s1 | -30% | -11% | -14% | 10% | -1%
CCOC(=O)C1CCN(S(=O)(=O)c2cc(-c3cc(C)no3)ccc2OC)CC1 | . | 7% | . | -13% | 3%
CC(OC(=O)c1cc(Br)ccc1O)C(=O)Nc1ccc(S(=O)(=O)N2CCCC2)cc1 (centres undefined) | -38% | 6% | -3% | 20µM* | -8%
CCCOc1ccc(C(=O)CCN2CCN(C(=O)OCC)CC2)cc1 | 67% | 100µM* | -4% | -22% | ?
CN1CC(C(=O)c2ccc(Cl)cc2)C(c2ccc(N(C)C)cc2)C1 (centres undefined) | 54% | . | ? | -24% | 7%
COc1ccc(C(NC(=O)c2ccco2)c2ccc(OC)c(OC)c2)cc1OC | 2% | -11% | 11% | -16% | ?
COc1cccc(CN2C(=O)[C@H]3Cc4c([nH]c5ccccc45)C(C)(C)N3C2=O)c1 | . | . | . | 35µM* | .
CCOC(=O)CN1C(=O)S/C(=C/c2ccc(C)o2)C1=O | -22% | 40µM* | 4% | 54% | -2%
COc1ccc(CCNC(=O)c2nn(-c3ccc(C)cc3)c(=O)c3c2c2ccccc2n3C)cc1OC | . | 6% | . | -15% | -4%
Cc1ccc(NCc2nnc(SCC(=O)NCc3ccco3)n2CC2CCCO2)c(C)c1 (centres undefined) | 12% | -31% | 1% | 14% | ?
CCOc1ccc(NC(=O)Cc2csc(COc3cccc(C)c3)n2)cc1 | . | 0% | . | -5% | 1%
Cc1ccc(C2Nc3cccc4cccc(c34)N2)s1 | -50% | 18µM* | -3% | 9% | ?
CCN1CCCC1CNCc1cc2ccc(SC)cc2nc1-c1cc(OC)ccc1OC (centres undefined) | . | . | . | -2% | .
CCOC(=O)C(C)(C)Sc1ncnc2nc[nH]c12 | -17% | -2% | 0% | 11% | -10%
COc1ccccc1-c1nnc(NC(=O)CCS(=O)(=O)c2ccccc2)o1 | -5% | 40µM* | 34% | -25% | 2%
COc1cc(CCNC2=CC(=O)c3ncccc3C2=O)ccc1O | . | . | -1% | 40µM* | .
CC/C(=N\Nc1ccccc1)c1c(O)[nH]c(=O)[nH]c1=O | -31% | 5% | -2% | -1% | 4%
SMILES | AmpC inh no detg | Sm TGR inh | AMA1 RON2 block | FMDV antiviral | AmpC detergent
O=C(CN1C(=O)/C(=C2\SC(=S)N(C3CCS(=O)(=O)C3)C2=O)c2ccccc21)Nc1ccc(F)cc1 (centres undefined) | -15% | -6% | 16% | 13µM* | 1%
COc1ccc(-n2c(-c3cccc(F)c3)nc3c(cnn3-c3ccc(C)cc3)c2=O)cc1 | . | -16% | . | -28% | 2%
COC(=O)c1cc2sc(Cl)cc2n1Cc1nc(-c2ccccc2C)oc1C | . | -1% | . | -1% | -1%
CCOC(=O)c1c(NC(=O)/C=C/C(=O)O)sc(C)c1-c1ccc(C)c(C)c1 | -8% | 3% | 10% | 32µM* | -6%
N#Cc1c(N)nc(SCC(=O)OCc2ccccc2)c(C#N)c1-c1ccco1 | -28% | -2% | 3% | 5% | ?
COc1ccc2cc(S(=O)(=O)c3ccccc3F)c(=O)oc2c1 | . | 1% | . | -3% | 19%
CCOc1cc(C2C(C#N)=C(N)SC(N)=C2C#N)ccc1OCCN1CCOCC1 | 46% | 22µM* | 46% | . | ?
CCN(CCO)c1nc(SC)nc2c1sc1nc(-c3ccco3)c3c(c12)CCC3 | 45% | 3.5µM* | 7% | ? | -10%
O=C(O)/C=C/S(=O)(=O)c1ccc2ccccc2c1 | -13% | 0.89µM* | -8% | -3% | -4%
CCOC(=O)/C(C#N)=C/C1=C(N2CCOCC2)C(C)(C)OCC1 | -9% | 28µM* | -5% | -6% | 6%
O=C1C(=C2CCCCC2)SC(=S)N1Cc1ccco1 | ? | 20µM* | 16% | 0% | ?
COc1cc(/C=C2/SC(=S)NC2=O)ccc1OS(=O)(=O)c1ccc(C)cc1 | -36% | -4% | 56% | 28µM* | -2%
O=C(c1cnccn1)N1CCC[C@@]2(CCN(C(c3ccccc3)c3ccccc3)C2)C1 | . | . | . | -9% | .
CCOc1ccc(S(=O)(=O)n2nc(C)c(S(=O)(=O)N3CCCCCC3)c2C)cc1 | . | ? | . | 3% | -5%
C=C1C(=O)[C@]23C[C@H]1CC[C@H]2[C@]1(C)[C@@H](OC(C)=O)CC[C@@](C)(C(=O)O)[C@H]1C[C@@H]3OC(C)=O | . | . | 6% | ? | .
COCCn1c(SCc2ccccc2F)nc2c([nH]c3ccccc32)c1=O | . | 6% | . | -22% | 2%
COc1ccc(C(C)=O)cc1COC(=O)CCCN1C(=O)c2ccccc2C1=O | 30% | 8.9µM* | 4% | -10% | ?
C=CCN1C(=O)N/C(=C/c2ccc(C)o2)C1=O | -17% | 32µM* | 10% | 12% | -4%
COc1ccccc1NC(=O)c1sc2ncn(Cc3cccc(C)c3)c(=O)c2c1C | ? | -1% | 3% | . | -1%
Cn1cc(S(=O)(=O)N2CCc3ccccc32)cc1C(=O)Nc1ccc(Cl)cc1 | -32% | -17% | 0% | 28µM* | ?
CCCc1nc2sc3ccccc3c(=O)c2c(=O)n1Cc1ccco1 | -47% | 35µM* | -23% | -14% | -1%
Cc1cc(/C=C2\SC(=S)N(C)C2=O)c(C)n1-c1cccc(O)c1 | -25% | -19% | -7% | 1.3µM* | -2%
CN(C)S(=O)(=O)c1cc(NC(=O)CN2CCc3ccccc32)ccc1Cl | -1% | 45µM* | 2% | 0% | -9%
CC(=O)N1CCN(CC(=O)Nc2ccccc2Sc2ccc(Cl)cc2)CC1 | 316% | 5% | -4% | ? | -2%

Compound activity (PubChem BioAssay)
